# In publication PMC7826789 (International Journal of Molecular Sciences, 2021):
smiles,measurement,setting,value
Fc1ccc(-c2nn3ccccc3c2-c2ccncc2)cc1 [GW434756X],Kinases covered,CSNK1A1,CSNK1A1
COc1cc(Nc2cnc(C#N)c(O[C@H](C)CN(C)C)n2)ncc1-c1cnn(C)c1 [CCT244747],Kinases covered,CHEK1,CHEK1
CCOc1ccc2c(-c3ccnc(Nc4cccc(C(F)(F)F)c4)n3)cnn2n1 [GW811761X],Kinases covered,CLK1,CLK1
same,Kinases covered,CLK2,CLK2
CC(C)C(=O)N[C@@H]1CCN(C(=O)Nc2nc3c(s2)-c2nc(-c4ccccc4Cl)ncc2CC3)C1 [BI00047804],Kinases covered,CLK1,CLK1
same,Kinases covered,CLK3,CLK3
same,Kinases covered,CLK4,CLK4
Cn1ccc2ncnc(Oc3ccc(NC(=O)Nc4ccccc4)cc3)c21 [TPKI-69],Kinases covered,CSF1R,CSF1R
CCN1CCN(Cc2ccc(C(=O)Nc3ccc(C)c(Oc4ccc5c(c4)CC(=O)N5)c3)cc2C(F)(F)F)CC1.Cl.Cl [DDR1-IN-1],Kinases covered,DDR1,DDR1
NS(=O)(=O)c1ccc(N/N=C2\C(=O)Nc3ccc(C(=O)NCCc4c[nH]cn4)cc32)cc1 [GW300660X],Kinases covered,CLK2,CLK2
CCOc1ccc2c(-c3ccnc(Nc4cc(OC)cc(C(F)(F)F)c4)n3)cnn2n1 [GW807982X],Kinases covered,CLK1,CLK1
same,Kinases covered,CLK2,CLK2
Cc1nccc(-c2c(-c3ccc(F)cc3)ncn2CCCN2CCOCC2)n1 [SB-282975],Kinases covered,CSNK1D,CSNK1D
COc1ccc2c(-c3ccnc(Nc4cccc(OC(F)(F)F)c4)n3)cnn2n1 [GW810372X],Kinases covered,CLK2,CLK2
CNC(=O)c1c(F)cccc1Nc1nc(Nc2cc3c(cc2OC)CCN3C(=O)CN(C)C)nc2[nH]ccc12 [GSK1838705],Kinases covered,CLK1,CLK1
same,Kinases covered,CLK2,CLK2
CNc1nc(Nc2ccc(C(=O)N3CCOCC3)cc2OC)nc2[nH]cc(Cl)c12 [JH-II-127],Kinases covered,CHK2,CHK2
O=C(Nc1ccccc1)Nc1cccc(Oc2ccc3nccn3n2)c1 [TPKI-39],Kinases covered,CIT,CIT
same,Kinases covered,CSF1R,CSF1R
same,Kinases covered,DDR1,DDR1
CCC(NN(C)C)=C1C(=O)Nc2ccc(C(C)=O)cc21 [BI00036838],Kinases covered,CDKL5,CDKL5
same,Kinases covered,DYRK1A,DYRK1A
same,Kinases covered,DYRK1B,DYRK1B
same,Kinases covered,DYRK2,DYRK2
COC[C@@H](C)N[C@H]1CC[C@H](Nc2cc(-c3cccc(NCC4(C#N)CCOCC4)n3)c(Cl)cn2)CC1 [NVP-2],Kinases covered,DYRK1A,DYRK1A
Nc1nccc(-c2c(-c3ccc(F)cc3)ncn2C2CCN(Cc3ccccc3)CC2)n1 [SB-219980],Kinases covered,CSNK1A1,CSNK1A1
same,Kinases covered,CSNK1D,CSNK1D
same,Kinases covered,CSNK1E,CSNK1E
Cc1cn(-c2cc(NC(=O)c3ccc4c(c3)CN(c3cncnc3)C[C@@H]4C)cc(C(F)(F)F)c2)cn1 [D2202-1],Kinases covered,DDR1,DDR1
CCCNC(=O)c1ccc(Nc2ncc(C(F)(F)F)c(Nc3ccccc3C(C)=O)n2)c(Br)c1 [BI00801818],Kinases covered,CLK1,CLK1
same,Kinases covered,CLK4,CLK4
same,Kinases covered,DYRK1A,DYRK1A
C[C@@H]1CCN(C(=O)CC#N)C[C@@H]1N(C)c1ncnc2[nH]ccc12 [PFE-PKIS 25],Kinases covered,DCLK3,DCLK3
O=C(Nc1n[nH]c2cc(-c3ccsc3)ccc12)C1CC1 [SB-732932],Kinases covered,CDKL2,CDKL2
Cc1ccc(-n2nc(C(C)(C)C)cc2NC(=O)Nc2ccc(OCCN3CCOCC3)cc2)cc1 [BIRB0876BS],Kinases covered,DDR1,DDR1
FC1=CC(C3=NC2=CC(OC)=C(OC)C=C2C(N[C@H]4[C@H]([C@](C)(O)C)CNC4)=N3)=C(O)C=C1.Cl.Cl [CCT241533],Kinases covered,CHEK2,CHEK2
Cc1cc(NC(=O)c2cccc(NC(=O)/C=C/CN(C)C)c2)ccc1Nc1nccc(-c2cccnc2)n1 [JNK-IN-7],Kinases covered,CDKL5,CDKL5
same,Kinases covered,DRAK1,DRAK1
